Assay results taken from PubChem BioAssay (NCATS).
Unmarked numbers belong to inactive results. Results filed as inconclusive are left out. Calls of active or inactive are those of the source. Unless noted, calls follow the shape of the dose curve; as a rule, active = well fitted curve in either direction with a large enough effect (not every such curve was filed as active); inconclusive = small, poorly fitted or top-dose-only effect, or another doubt; inactive = flat fitted curve, though single readings scatter.

What was measured:
[1] = AP1 Signaling Pathway (AID 357); details: ME-180 AP-1-bla reporter, EGF-induced, beta-lactamase ratio, 5 h; at 17.2 µM (top of the series) unless noted;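 also: ME-180 reporter cells stimulated with EGF at its EC50 level; % is scaled to controls: 0 for no effect and ±100 for the full control effect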
Outline: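 First, ME-180 AP-1-bla cells were cultured overnight at 37 °C in low-serum Opti-MEM. Next, titrated compounds with EC50 EGF were incubated 5 hours. Finally, CCF4 was added for 2.5 hours and the 460/530 nm ratio recorded.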

[2] = NFAT Signaling Pathway (AID 444); details: Jurkat NFAT-bla M1, carbachol, beta-lactamase ratio, 5 h; at 17.2 µM (top of the series) unless noted;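 also: carbachol stimulus at about its EC50 of 1 µM final; % is scaled to controls: 0 for no effect and ±100 for the full control effect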
Outline: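 Jurkat cells with NFAT-driven β-lactamase reporter and co-expressed M1 receptor, stimulated with carbachol (final 1 uM, ~EC50), compound titration, 5 h at 37 °C. CCF4 loaded 1 h at RT; 460/530 nm ratio gave %activity and AC50.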

[3] = Stat Signaling Pathway (AID 446); details: ME-180 (cervical carcinoma) SIE beta-lactamase reporter, IL-6 stimulated, 5 h; at 17.2 µM (top of the series) unless noted;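 also: ME-180 cervical cancer cells given 40 pM IL-6 alongside compound; SIE-controlled beta-lactamase reporter measured as 460/530 nm FRET emission ratio; % is scaled to controls: 0 for no effect and ±100 for the full control effect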
Outline: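 Normalization used AC90 stimulation (300 pM IL-6) and AC90 inhibition (125 nM pan-JAK inhibitor at 40 pM IL-6). The underlying signal is SIE-driven beta-lactamase in ME-180 cells after 5 h IL-6 exposure with compound.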

[4] = target: Glucocorticoid receptor (Homo sapiens) (UniProt P04150); experiment: GR-GFP Redistribution (AID 450;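 active = compounds whose dose series gives a full or clear partial fitted curve of increased nuclear translocation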; also: potency is read from the fitted curve at half-maximal effect)
Glucocorticoid receptor (Homo sapiens), sequence (P04150 whole entry, looked up): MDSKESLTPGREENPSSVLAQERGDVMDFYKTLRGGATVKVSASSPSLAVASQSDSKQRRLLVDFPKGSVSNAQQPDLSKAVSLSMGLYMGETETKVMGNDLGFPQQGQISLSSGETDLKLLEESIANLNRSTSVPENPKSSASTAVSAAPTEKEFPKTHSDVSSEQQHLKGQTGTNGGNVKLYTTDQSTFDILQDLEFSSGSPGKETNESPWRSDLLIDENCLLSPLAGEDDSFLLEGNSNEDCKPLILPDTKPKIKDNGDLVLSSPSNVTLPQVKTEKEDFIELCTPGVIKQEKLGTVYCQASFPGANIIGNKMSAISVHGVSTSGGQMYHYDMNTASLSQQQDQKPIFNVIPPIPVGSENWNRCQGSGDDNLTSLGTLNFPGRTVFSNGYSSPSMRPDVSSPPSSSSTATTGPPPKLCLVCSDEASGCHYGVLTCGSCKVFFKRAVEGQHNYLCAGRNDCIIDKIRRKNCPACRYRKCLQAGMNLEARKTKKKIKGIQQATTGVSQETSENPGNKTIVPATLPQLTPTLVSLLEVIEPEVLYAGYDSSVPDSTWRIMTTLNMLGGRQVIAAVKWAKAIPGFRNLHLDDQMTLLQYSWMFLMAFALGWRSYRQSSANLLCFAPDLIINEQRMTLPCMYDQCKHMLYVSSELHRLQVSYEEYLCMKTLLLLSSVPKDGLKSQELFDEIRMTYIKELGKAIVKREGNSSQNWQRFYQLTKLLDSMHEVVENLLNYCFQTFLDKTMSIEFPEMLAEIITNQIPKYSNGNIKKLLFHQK

SMILES	activity change, negative = inhibition [1] [%]	activity change, negative = inhibition [2]	activity, negative = inhibition [3] [%]	Potency [4] [µM]
COCc1cc(=O)[nH]c(Nc2nc3ccccc3o2)n1	20.9	-12.8%	1.07	> 20.6
CCOC(=O)c1cnn2c1[nH]c(=O)c1ccccc12	-8.34	9.32%	9.94	> 20.6
Cc1cc(C)n2c3c(c(C#N)c2n1)CC(C)(C)OC3	5.4	-2.38%	-0.114	> 20.6
Cc1[nH]c2ccc3c(ncn3CCC#N)c2c1C	0.919	9.51%	-5.09	> 20.6
CCN(CC)CCN1C(=O)C(=O)/C(=C(/O)c2ccc(F)cc2)C1c1cccnc1 (centres undefined)	12.6	3.02%	-0.766	> 20.6
COC(=O)C(NC(C)=O)(Nc1ccc(Br)cn1)C(F)(F)F (centres undefined)	0.568	3.2%	-10.2	> 20.6
CN1CCN(c2ncnc3c2[nH]c2ccc(F)cc23)CC1	7.75	-5.03%	11.7	> 20.6
CCN(CC)CCOC(=O)C1(c2ccc(OC)c(OC)c2)CCCC1	10.4	-82.2% (active)	11	> 20.6
CCCc1nc2n[nH]c(N)c2c2c1CCCC2	6.52	-0.387%	12.6	> 20.6
CNC(=O)c1cc2ccccc2o1	8.83	-13.4%	2.75	> 20.6
CC(C)OC(=O)[C@H]1[C@H](c2ccc(Cl)cc2)[C@@](C#N)(C(N)=O)[C@@H]2C=CC(C(N)=O)=CN21	-13.7	-5.51%	-11.5	> 20.6
CSc1nc(O)c(Cc2ccccc2)c(=O)[nH]1	-12.8	14.1%	0.301	> 20.6
O=C(NCCO)c1cccc2c1C(=O)c1ccccc1-2	9.17	2.44%	10.7	> 20.6
CC1(C)Cc2c(c(N3CCOCC3)nc3snc(N)c23)CO1	-12.8	-24.1%	-10.9	> 20.6
Cc1cccc(-c2nnc3n2N=C(c2ccccc2)CS3)c1	-18.5	-10.4%	-6.13	> 20.6
O=C(O)c1c[nH]c2ccc(S(=O)(=O)N3CCOCC3)cc12	13.4	-7.03%	6.65	> 20.6
Cc1ccc(-c2nnc(-c3cccc(Br)c3)o2)cc1	14.2	-11.6%	12.4	> 20.6
COc1ccc(/C(O)=C2/C(=O)C(=O)N(CCCN(C)C)C2c2ccccc2)cc1OC (centres undefined)	-9.48	-0.461%	8.71	> 20.6
C=C(C)C1Cc2c(C)nn(-c3nc(C)cc(C)n3)c2C1 (centres undefined)	-4.28	10.4%	0.182	> 20.6
COc1cccc(C(=O)N2CCN(Cc3ccccn3)CC2)c1OC	2.17	7.94%	7.75	> 20.6
CC1(C)CC(=O)C(C=NCCN2CCN(C(=O)C34CC5CC(CC(C5)C3)C4)CC2)=C(O)C1	-9.89	9.88%	7.24	> 20.6
O=C(Nc1ccc2c(c1)OCO2)c1cc2n(n1)C(C(F)(F)F)CC(c1ccccc1)N2 (centres undefined)	6.53	6.64%	-1.67	> 20.6
FC(F)(F)c1cccc(N2CCc3cn[nH]c32)c1	-1.96	0.155%	-1.19	> 20.6
O=C1NCC(COCC2CC=CCC2)O1 (centres undefined)	9.6	15%	2.08	> 20.6
CCOC(=O)c1cc(C)n(Cc2cccc(OC)c2OC)c1C	-16.9	-21.6%	-14.9	> 20.6
Cc1cc(C)n(C(=O)CNC(=O)c2cccs2)n1	10.9	3.15%	4.05	> 20.6

SMILES	activity change, negative = inhibition [1] [%]	activity change, negative = inhibition [2]	activity, negative = inhibition [3] [%]	Potency [4] [µM]
COc1ccc(/C(O)=C2/C(=O)C(=O)N(CCCN(C)C)C2c2ccccc2)cc1Cl (centres undefined)	8.68	-3.88%	12.1	> 20.6
CCOC(=O)CC1=C(C(=O)OCC)C(c2cc(OC)c(OC)cc2OC)C(C#N)=C(N)O1 (centres undefined)	0.567	-1.8%	10.5	> 20.6
COc1ccc(OC)c(C2C(C(=O)c3ccco3)=C(O)C(=O)N2CCCN2CCOCC2)c1 (centres undefined)	11.5	0.311%	-6.98	> 20.6
CC1(C)CC(N(Cc2ccco2)C(=O)Cc2ccccc2)CCO1 (centres undefined)	-1.99	-3.12%	9.62	> 20.6
COc1cccc(Cn2c(OCC3CCCO3)nc3c2c(=O)n(C)c(=O)n3C)c1 (centres undefined)	-4.44	-8.17%	-4.79	> 20.6
O=C1CCC(=O)N1CNc1ccccn1	10.7	-7.64%	15.6	> 20.6
COc1cccc(C2C(C(=O)c3cc4ccccc4o3)=C(O)C(=O)N2CCN(C)C)c1OC (centres undefined)	8.36	1.15%	-6.68	> 20.6
O=c1cc(O)nc2n1CCCS2	5	-0.525%	-1.13	> 20.6
N#CC1=C(N)OC2=C(C(=O)CCC2)C1CCc1ccccc1 (centres undefined)	-2.2	-13.6%	8.87	> 20.6
O=C1C=C(O)CC(c2ccco2)C1 (centres undefined)	10.5	-7.18%	3.18	> 20.6
C/C(=C\C(=O)O)CC(=O)O	-2.96	-2%	7.83	> 20.6
CCCC1C2C(=O)N(c3ccccc3OC)C(=O)C2ON1c1ccccc1 (centres undefined)	1.4	4.89%	0.927	> 20.6
CCOC(=O)CNC(=O)CNC(=O)c1ccc(OCC(C)C)cc1	-5.66	8.09%	-1.49	> 20.6
Nc1nc2n(n1)C(c1cccs1)CC(c1ccc(Br)cc1)N2 (centres undefined)	0.611	11%	4.42	> 20.6
CC1=CC=CN2CC(O)CN=C12 (centres undefined)	3.58	-0.121%	3.52	> 20.6
COc1cccc(C2/C(=C(/O)c3cnn(-c4ccccc4)c3C)C(=O)C(=O)N2CCN(C)C)c1 (centres undefined)	3.35	-7.78%	-11.2	> 20.6
CCOc1ccc(-c2nnc3sc(-c4c(OC)cccc4OC)nn23)cc1	3.89	-3.46%	8.95	> 20.6
CCOC(=O)c1cnc(SC2CC(=O)N(c3cccc(OC)c3)C2=O)nc1N (centres undefined)	-16	-6.66%	-12.1	> 20.6
O=C1c2ccccc2C(=O)N1CCN1CCc2ccccc21	-29	1.23%	-3.43	> 20.6
O=C(C1=C(O)C(=O)N(CCCN2CCOCC2)C1c1ccccn1)c1cccs1 (centres undefined)	-0.154	-1.18%	-0.582	> 20.6
CCOC(=O)c1[nH]c2ccc(OC)cc2c1C	-0.35	-6.84%	6	> 20.6
CN1CCN(CCCCC(=O)c2ccccc2)CC1	16.6	-15.1%	9.37	> 20.6
O=C(Nc1ccc2c(c1)OCO2)c1cncc(Br)c1	-12.1	-3.16%	-14.9	> 20.6
C=CCn1c(=S)[nH]c2ccccc2c1=O	-3	10.1%	4.87	> 20.6
CC1(C)Cc2c(sc3nc(SCC(=O)NCc4ccco4)n(-c4ccccc4)c(=O)c23)CS1	-19.4	-13.9%	-26.5	> 20.6
